A selection: hits, their analogues and other compounds. The true share with any hit is near 11%.
HP1b chromo inh: HTS for Inhibitors of HP1-beta Chromodomain Interactions with Methylated Histone Tails | hit rate 0.56% among 390,000 | Potency, µM (titrated, usually from 114 µM), for the others: at the highest dose activity change, negative = inhibition, actives largely listed as inhibitors | AlphaScreen HP1-beta / biotin-H3K9me3 peptide binding | Chromobox protein homolog 1 (Homo sapiens), P83916; further: nearly all actives have a fitted effect of over 70% in size
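AlphaScreen: HP1-beta (50 nM) preformed 30 min with biotin-H3(1-18)K9me3 peptide (50 nM) in PBS pH 7.4, 0.01% Tween-20. Compound added for 30 min at RT, then streptavidin donor/nickel chelate acceptor beads (10 ug/mL) for 30 min.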
G9a block: qHTS Assay for Inhibitors of Histone Lysine Methyltransferase G9a. Histone-lysine N-methyltransferase EHMT2 (Homo sapiens), Q96KQ7. G9a H3K9 monomethylation, AlphaScreen, 2 h. Potency, µM (doses to about 102 µM), inactives show top-dose activity, negative = inhibition, most hits filed as inhibitors. hit rate 8.8% among 350,000. AID 504332, 2011; further: on the % scale 0 is the no-effect control and ±100 the full control effect; nearly all actives have a fitted effect of over 75% in size
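Using a bead-based AlphaScreen, monomethylated H3K9 product from 2 h room-temperature reactions (G9a 20 nM, peptide 500 nM, SAM 20 uM) was detected with 0.5 ug/mL rabbit anti-H3K9me1 antibody.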
L3MBTL1 inh: qHTS Assay for the Inhibitors of L3MBTL1. Lethal(3)malignant brain tumor-like protein 1 (Homo sapiens), Q9Y468. AlphaScreen L3MBTL1–H3K9me1 peptide binding. Potency, µM (doses to about 57.1 µM), without a hit: at the highest dose activity, negative = inhibition, usual class: inhibitors. hit rate 0.66% among 230,000; further: on the % scale 0 is the no-effect control and ±100 the full control effect; nearly all actives have a fitted effect of over 60% in size
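L3MBTL1 (50 nM) pre-complexed 30 min with biotinylated H3(1-15)K9me1 peptide (75 nM), then compounds added for 30 min at room temperature; AlphaScreen streptavidin donor/nickel chelate acceptor beads (10 ug/mL final) read after 30 min dark incubation.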
JMJD2A Tudor inh: qHTS Assay for Inhibitors of JMJD2A-Tudor Domain; Lysine-specific demethylase 4A (Homo sapiens), O75164; hit rate 4.4% among 390,000; AlphaScreen JMJD2A-Tudor / H3K4me3 peptide binding; Potency, µM (top dose mostly 114 µM), for inactives: at the top dose activity change, negative = inhibition, most hits filed as inhibitors; further: on the % scale 0 is the no-effect control and ±100 the full control effect; nearly all actives have a fitted effect of over 50% in size
BAZ2B block: qHTS Assay for Inhibitors of BAZ2B; Bromodomain adjacent to zinc finger domain protein 2B (Homo sapiens), Q9UIF8; AlphaScreen BAZ2B-H3K14Ac peptide displacement; Potency, µM (highest dose often 114 µM), for inactives: at the highest dose activity change, negative = inhibition, hits mostly inhibitors; hit rate 4.4% among 360,000; AID 504333, 2011; further: on the % scale 0 is the no-effect control and ±100 the full control effect; nearly all actives have a fitted effect of over 60% in size
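BAZ2B 50 nM plus b-H3(5-23)K14Ac 50 nM, PBS pH 7.4/0.01% Tween-20, 30 min RT; compound added (max 110 uM), 30 min RT; streptavidin donor/Ni-chelate acceptor beads 10 ug/mL final, 20 min dark; AlphaScreen read.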
An asterisk follows results filed as active; ? = inconclusive; . = no result given; ! = repeats disagree; [ ] = another dose, or the depositor's remark. The call rests on the fitted dose curve; in most records, active means well fitted inhibition curve with a large enough effect; inconclusive means small, poorly fitted or top-dose-only effect; inactive means no such curve, though single readings can be large or run the other way. Potency means the concentration at half of the fitted maximal effect.

SMILES	HP1b chromo inh	G9a block	L3MBTL1 inh	JMJD2A Tudor inh	BAZ2B block
O=C(Nc1ccc2nc(SCC(=O)N3CCc4ccccc43)sc2c1)c1ccccc1	17%	-45%[59 µM]	.	-17%	-14%
CCCCOc1ccc2c(c1)C(=O)c1cc(O)ccc1-2	45µM*	32µM*	?	28µM*	35µM*
COc1cccc(C(=O)OCCN2CCOCC2)c1	69%	-6%	6%	-9%	-16%
O=C(NCC(c1cccs1)S(=O)(=O)c1cccs1)c1ccc(F)c(F)c1 (stereo unspecified)	11%	6%[59 µM]	.	-14%	2%
CCN(CC)S(=O)(=O)c1ccc(N2CCOCC2)c(NC(=S)NC(=O)c2ccco2)c1	?	28µM*	-8%	?	-31%
Cc1cc(C)c(C(=O)COc2cccnc2[N+](=O)[O-])cc1C	3%	7.1µM*	.	56µM*	50µM*
Cc1cc(C)c(NC(=O)CSc2nncn3c2cc2oc(C)cc23)c(C)c1	-8%	?	.	-20%	?
O=C(Cc1ccc(Cl)cc1)Nc1cc(Cl)ccn1	43%	.	.	9%	.
COc1ccc(Cl)cc1C(=O)NNC(=O)c1ccc(F)c(S(=O)(=O)N2CCOCC2)c1	12%	.	1%	-24%	.
COc1ccc(C(=O)Nc2ccccc2N2CCCC2)cc1S(=O)(=O)N1CCOCC1	2%	10µM*	-3%	-29%	2%
C[n+]1ccccc1/C=C/c1ccccc1Cl	4%	?	-3%	-11%	56µM*
CCn1ccc2cc(S(=O)(=O)N3CCC(C(=O)NCCc4ccccc4Cl)CC3)ccc21	7%[57 µM]	-3%[59 µM]	.	-17%	-4%
O=C1c2ccccc2-c2onc3ccc(NCCCn4ccnc4)c1c23	?	-26%[12.7 µM]	.	50µM*	14µM*
COc1ccc(N(Cc2cccs2)C(=O)c2ccc(Br)o2)cc1	84%	1%[59 µM]	.	21%	-11%
COc1cccc(/C=N/Nc2nccnc2Cl)c1O	21%	61%[12.7 µM]	?	40µM*	14µM*
C=CCn1c(CSCc2ccccc2)nnc1SCC(=O)N1CCN(c2ccccc2)CC1	15%	25µM*	?	-19%	-29%
COc1ccc(N2CCN(C(=O)CN=C3NS(=O)(=O)C(c4ccc(C)cc4)=C3C)CC2)cc1	-4%	40µM*	-14%	-24%	-8%
CCOC(=O)c1cnc(SC2CC(=O)N(c3cccc(OC)c3)C2=O)nc1N (stereo unspecified)	41%	35µM*	-5%	-15%	0%
O=C(OC(c1ccccc1)c1nccc2ccccc12)c1ccccc1 (stereo unspecified)	44%	.	.	6%	.
Cc1cc2cc(CN(CCN(C)C)C(=S)NCc3ccco3)c(=O)[nH]c2cc1C	-23%	13%[12.7 µM]	-23%	?	71µM*
O=[N+]([O-])c1cc(Cl)cc(/C=N/Nc2nc3ccccc3s2)c1O	?	.	-19%	-25%[11.4 µM]	6.3µM*
CN(Cc1ccccc1)C(=O)COC(=O)c1ccc[nH]c1=O	23%	.	9%	22µM*	.
COc1cc(C(C)=O)ccc1Oc1cc(NN2CCCCC2)c([N+](=O)[O-])cc1[N+](=O)[O-]	-8%	28µM*	-13%	?	?
COc1cc(/C=N/N2CCN(c3ccccc3OC)CC2)ccc1O	-9%	?	-2%	?	?
O=C(CCc1ccccc1)NCc1nc2cccnc2n1Cc1ccc(F)cc1	13%[57 µM]	8%[59 µM]	.	-13%	-2%
O=[N+]([O-])c1ccc(Nc2nc(N3CCOCC3)nc(N3CCOCC3)n2)cc1	8%	.	.	-12%	.
CN(CC(=O)Nc1c(Cl)cccc1Cl)C(=O)CCc1nc2sc3c(c2c(=O)[nH]1)CCCC3	7%	21%[0.501 µM]	?	-34%	?
CN(C)CCCNc1oc(/C=C/c2ccc(F)cc2)nc1C#N	43%	-28%[59 µM]	.	6%	-9%

Screens from PubChem BioAssay.
